Source: PubChem BioAssay (several laboratories)
Rows were chosen to be rich in hits. Some 32% of all compounds tested hit in one or more screens of this group.
CYP2C9 activ = activators of human CYP2C9; actives 1.4% (n = 96,000); activation factor at 5 µM; recombinant CYP2C9, luciferin-H conversion, luminescence; hits give high values; factor 1 = untreated enzyme, 0 = blocked; P11712;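 active = activation factor of 2 or more for CYP2C9 at a 5 µM dose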
Target sequence (P11712 whole entry, looked up): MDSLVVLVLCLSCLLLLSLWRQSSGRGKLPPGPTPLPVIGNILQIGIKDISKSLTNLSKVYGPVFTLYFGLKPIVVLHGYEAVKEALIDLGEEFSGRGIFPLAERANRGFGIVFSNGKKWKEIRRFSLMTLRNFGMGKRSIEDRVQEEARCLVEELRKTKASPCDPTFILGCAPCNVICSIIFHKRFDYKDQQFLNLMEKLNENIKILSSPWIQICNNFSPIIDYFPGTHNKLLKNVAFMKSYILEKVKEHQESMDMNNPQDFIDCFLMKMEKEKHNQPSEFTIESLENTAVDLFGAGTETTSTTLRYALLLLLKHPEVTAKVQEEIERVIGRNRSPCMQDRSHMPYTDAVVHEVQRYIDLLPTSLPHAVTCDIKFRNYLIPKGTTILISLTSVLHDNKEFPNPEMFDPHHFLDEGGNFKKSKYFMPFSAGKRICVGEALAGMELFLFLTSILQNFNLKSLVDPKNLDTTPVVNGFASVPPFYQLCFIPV
PostGolgi ctrl = yeast control strain growth, post-Golgi counter-screen; inhibition, % at 10 µM; efflux-deficient yeast background strain, growth absorbance A615, 16 h; AID 738; actives 5% (n = 98,000)
CYP2C19 act = cytochrome P450 2C19 (human) activation; 96,000 tested, under 10 active; recombinant CYP2C19, luciferin-H EGE luminescence; hits give high values; 0 = fully inhibited enzyme, 1 = untreated enzyme; activation factor at 5 µM; P33261;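 active = activation factor of at least 2 at 5 µM in the primary screen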
CYP2C19 inh = inhibitors of human CYP2C19; inhibition, % at 5 µM; P33261; CYP2C19 Supersomes, luciferin-H EGE luminescence, 30 min; actives 21% (n = 96,000);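 active = CYP2C19 inhibition above a set limit at 5 µM in the primary screen, cut at about 50% in these data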
CYP2C9 inhib = human CYP2C9 inhibition; P11712; CYP2C9 Supersomes, luciferin-H conversion, luminescence; inhibition, % at 5 µM; actives 20% (n = 96,000);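 active = blocking of liver enzyme CYP2C9 beyond about 50% at 5 µM, limit read from the data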
PostGolgi yeast = growth inhibition of a yeast mutant, post-Golgi transport screen; post-Golgi transport phenotypic cell assay; inhibition, % at 10 µM; actives 0.9% (n = 98,000); AID 739;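 note: yeast cells grown in 1536-well plates; yeast grown about 18 h at 30C before absorbance read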
Each line names hits and unclear results; the compound was inactive in the other large screens. Cut-off read from the data, not from the text of the source, unless noted: active = inhibition above about 30%; inactive = the rest.

CCOc1ccc(OCC)c(NC(=O)CN(c2ccc(C)cc2)S(=O)(=O)c2c(C)noc2C)c1	CYP2C9 inhib 91.7
CCc1ccccc1S(=O)(=O)Cc1ccc(C(=O)N2CCN(c3ccccc3OC)CC2)o1	CYP2C19 inh 91.3, CYP2C9 inhib 95.8
COCc1cc(C)n(CC(=O)Nc2ccccc2C(=O)OC)c(=O)c1C#N	none
CCOC(=O)C1=C(C)N=c2s/c(=C3\C(=O)Nc4ccccc43)c(=O)n2C1c1ccc2c(c1)OCO2 (stereo unspecified)	CYP2C9 inhib 58.9
CCCCNC(=O)c1cc2c(=O)n3cccc(C)c3nc2n(Cc2ccccc2)c1=N	CYP2C9 inhib 64.4
CCOC(=O)c1[nH]c2cc3c(cc2c1NC(=O)CN1CCc2ccccc2C1)OCO3	CYP2C19 inh 68, CYP2C9 inhib 55
CC(C)(O)c1nnn(-c2ccccc2)c1C(F)(F)F	CYP2C19 inh 75
COc1cc(C)nc(NC(=O)COc2ccc(Cl)cc2C)n1	none
CC(C)(C)Cc1nc2ccccc2n1CCc1ccccc1	CYP2C19 inh 85
CCOC(=O)C1CCN(C(=O)COc2ccc(Cl)cc2)CC1	none
Cc1ccc2ncccc2c1NS(=O)(=O)c1ccccc1	CYP2C19 inh 57
CCc1ccc(N2CC(C(=O)N/N=C/c3cccc([N+](=O)[O-])c3)CC2=O)cc1 (stereo unspecified)	CYP2C9 inhib 69.0
CCOC(=O)c1nn(-c2ccccc2)c(C#N)c1NC(=O)c1nn(CC)cc1Br	PostGolgi ctrl 44, CYP2C9 inhib 72
CCOc1ncccc1C(=O)OCC(=O)c1ccc(Cl)s1	CYP2C19 inh 55
Cc1ccc(C(=O)NCCCN2CCOCC2)cc1N1CCCC1=O	none
COc1ccc(S(=O)(=O)N(C)CC(=O)NC2CC2)cc1	CYP2C9 activ 2.5
COc1ccc(-c2nn3c(-c4ccccn4)nnc3s2)cc1OC	none (no result: CYP2C9 activ, CYP2C19 act, CYP2C19 inh, CYP2C9 inhib)
CCn1ccnc1C(O)c1ccc(N(C)C)cc1 (stereo unspecified)	CYP2C19 inh 62
Cc1ccc(S(=O)(=O)N(CC(=O)Nc2cccc(N(C)S(C)(=O)=O)c2)c2ccc(Cl)c(Cl)c2)cc1	CYP2C19 inh 80, CYP2C9 inhib 100
Cc1cc(C)n(Cc2cccc(F)c2)c(=O)c1C#N	none
CN1CCc2c(c3c(n2C)CCN(C)[C@H]3c2ccccc2F)[C@@H]1c1ccccc1F	none
CCn1c(=O)n(CC)c2cc(S(=O)(=O)N3CCc4ccccc43)ccc21	CYP2C19 inh 96, CYP2C9 inhib 95
COc1ccccc1N(CN1CCCC1=O)C(=O)c1c(F)cccc1F	CYP2C9 inhib 76.2
Cc1cnc(C(=O)Nc2ccccc2-c2ccc(C)o2)cn1	CYP2C9 inhib 89
Cc1ccc(SCC2(O)CCN(S(=O)(=O)c3ccc(Cl)cc3)CC2)cc1	none (no result: CYP2C9 activ, CYP2C19 act, CYP2C19 inh, CYP2C9 inhib)
c1ccc(-c2nc(-n3ccnc3)nc(-n3ccnc3)n2)cc1	CYP2C19 inh 56
CCOCCCNC(=O)c1c[nH]c2ccc(S(=O)(=O)Nc3cccc(OC)c3)cc2c1=O	CYP2C9 inhib 68
CC/C(=N\NC(=O)c1ccncc1)C12CC3CC(CC(C3)C1)C2	CYP2C19 inh 94
CC1=C(C)SC(=C(C#N)c2nnc(N3CCOCC3)n2-c2ccccc2)S1	none (no result: PostGolgi ctrl, PostGolgi yeast)
COc1cc(NC(=O)c2ccc(COCC(F)(F)F)cc2)cc(OC)c1OC	none
CCOC(=O)Cn1c(-c2cccnc2Cl)nc2cc(Cl)c(Cl)cc21	PostGolgi ctrl 33
Cc1ccc(F)cc1NC(=O)CCC(=O)c1cccs1	CYP2C19 inh 89
COc1ccc(OCCCC(=O)Nc2cc([N+](=O)[O-])ccc2C)cc1	CYP2C9 activ 2.6
Cc1nn(CC#N)c(=O)n1-c1ccccc1F	none
COc1ccc(-c2[nH]ncc2-c2cnc(C)s2)c(O)c1	CYP2C19 inh 90
COc1ccc(C2N(c3ccc(Cl)cc3)C(=O)C3CCCN32)cc1 (stereo unspecified)	CYP2C19 inh 52
COc1ccc(NC(=O)c2ccc3c(c2)OCO3)cc1Cl	none
CCn1c(=O)c(C)nn2c3ccccc3nc12	none
Cc1cc(C)nc(/N=C2\NC(=O)CC(C(=O)O)N2CCc2c[nH]c3ccccc23)n1 (stereo unspecified)	none
O=C(Cc1ccccc1)Nc1nc2ccccc2[nH]1	none
O=c1oc2c3c4c(cc2c2c1CCC2)OCCN4CCC3	none
CCOc1ccccc1N(CC(=O)NC1CCCC1)C(=O)CCCC(=O)Nc1ccccn1	none
CC(=O)c1ccc2c(c1)C1C=CCC1C(c1ccncc1)N2 (stereo unspecified)	CYP2C19 inh 92, CYP2C9 inhib 90
CC(C)N(C(=O)CSc1nnc(NC(=O)C2CCC2)s1)C(C)C	none
O=C(c1sc2ccccc2c1Cl)N(Cc1ccccc1Cl)C1CCS(=O)(=O)C1 (stereo unspecified)	PostGolgi ctrl 31, CYP2C9 inhib 85
O=C(O)COc1c(F)c(F)c(C(F)(F)F)c(F)c1F	none
COc1ccc(CCN2CC(O)=C(c3nc4ccccc4c(=O)[nH]3)C2=N)cc1OC	CYP2C19 inh 69
COc1cc([N+](=O)[O-])ccc1NC(=O)CN(C)C	none
Cn1ccnc1SCc1cc(=O)[nH]c2ccccc12	none
O=C(c1ccc2c(c1)OCCO2)C1CCN(S(=O)(=O)c2ccc(F)cc2)CC1	none
C1=CC2c3ccccc3NC(c3ccncc3)C2C1 (stereo unspecified)	CYP2C19 inh 82, CYP2C9 inhib 73
COc1cc(OC)c(OC)cc1/C=N/N(C)c1ccccc1	PostGolgi ctrl 44.8, CYP2C9 inhib 70.2
Nc1cccc(-c2nc3ccccc3s2)c1	PostGolgi ctrl 31
Cc1ccc(/C=N/Nc2cccc3cccnc23)c(O)c1	none
Cn1c(Cc2cccc3ccccc23)nnc1SCC(=O)N1CCN(c2ccccc2)CC1	none
COc1ccc(OC)c(C(=O)CSc2nc3ncccc3[nH]2)c1	CYP2C19 inh 79, CYP2C9 inhib 90
CC(=O)c1ccc(NC(=O)CSc2nnc(-c3ccoc3C)n2Cc2ccccc2)cc1	none
O=C(NCCc1ccccc1)c1nc2c(nnn2Cc2ccccc2Cl)c(=O)[nH]1	none (no result: CYP2C9 activ, CYP2C19 act, CYP2C19 inh, CYP2C9 inhib)
CC(C)CNC(=O)c1cccc(NC(=O)c2ccc(NC(=O)c3ccco3)cc2)c1	none
O=c1oc2ccccc2c2c1nc(C(F)(F)F)n2-c1ccccc1	none
CC(C)=CCC(C)(C)C1OCCN1C(=O)Nc1ccccc1 (stereo unspecified)	CYP2C19 inh 100, CYP2C9 inhib 80
CCc1nnc2sc(-c3ccc(NC(=O)c4ccc5c(c4)OCCO5)cc3)nn12	none
Cc1nc2c3cc(Cl)ccc3n(CCN3CCCCC3)c2s1	none
CCOC(=O)c1c(NC(=O)CSc2nnc(CNc3ccc(OC)cc3)n2C)sc(C)c1C	CYP2C9 inhib 77
Cc1ccc2nc(NC(=O)CN(C)S(=O)(=O)c3ccc(Br)s3)sc2c1	PostGolgi ctrl 34.6
O=C(COCc1nc2ccccc2c(=O)[nH]1)NC1CCCC1	none
